Source: PubChem (National Center for Advancing Translational Sciences (NCATS))
FBPA Giardia inh – Giardia lamblia aldolase inhibition. purified Giardia FBPA. Potency, µM (top dose mostly 59.6 µM), inactives show at the top dose activity, negative = inhibition, usual class: inhibitors. 0.71% of 290,000 active; further: potency means the concentration at half of the fitted maximal effect; on the % scale 0 is the no-effect control and ±100 the full control effect; nearly all actives have a fitted effect of over 55% in size
Target sequence (A8B2U2 whole entry, looked up): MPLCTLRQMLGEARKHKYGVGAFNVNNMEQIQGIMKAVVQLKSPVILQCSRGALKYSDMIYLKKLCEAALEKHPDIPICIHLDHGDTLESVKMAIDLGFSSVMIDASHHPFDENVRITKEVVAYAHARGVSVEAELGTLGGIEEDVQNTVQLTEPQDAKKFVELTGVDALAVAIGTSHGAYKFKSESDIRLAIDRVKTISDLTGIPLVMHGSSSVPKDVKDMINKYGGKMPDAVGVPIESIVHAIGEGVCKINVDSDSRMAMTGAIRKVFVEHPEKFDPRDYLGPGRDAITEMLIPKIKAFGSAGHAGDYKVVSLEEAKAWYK
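40 nM FBPA preincubated 10 min at RT with compound (up to 57.5 uM final), then substrate plus GAPDH/TPI/NAD/arsenate coupling and diaphorase/resazurin added. Fluorescence read after 20 min at RT, 525/598 nm.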
Pf growth 96h – inhibits malaria parasite growth, 96 h; P. falciparum luciferase reporter growth, 96 h; Potency, µM (titrated, usually from 28.7 µM), for inactives: at the top dose activity change, negative = inhibition, most hits filed as inhibitors; 6.9% of 320,000 active; AID 504834; further: potency means the concentration at half of the fitted maximal effect; on the % scale 0 is the no-effect control and ±100 the full control effect
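Infected RBCs, 2% Hct / 0.05% parasitemia final; luciferase-reporter P. falciparum; cpd 96 h, 37 C, 5% CO2; luciferase detection reagent; luminescence.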
NS1 inh – influenza NS1 inhibition; Potency, µM (highest dose often 46.1 µM), inactives show at the highest dose activity, positive = more growth; 0.4% of 270,000 active; AID 2326; calls by dose curve; further: potency means the concentration at half of the fitted maximal effect; actives are rising curves; nearly all actives have a fitted effect of over 50% in size
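Recovery from NS1-induced slow growth read by OD600 in budding yeast switched to galactose assay medium (pH 6.0, -URA) at 1:100 dilution. Compound 23 nl per well; the matching strain lacking NS1 serves as control.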
Pf growth 48h – P. falciparum growth inhibition at 48 hours (one generation); 5.9% of 310,000 active; P. falciparum luciferase growth in erythrocytes, 48 h; AID 504832; Potency, µM (highest dose often 28.7 µM), for inactives: at the highest dose activity change, negative = inhibition, usual class: inhibitors; further: potency means the concentration at half of the fitted maximal effect; on the % scale 0 is the no-effect control and ±100 the full control effect
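Cell-based growth assay: transgenic P. falciparum expressing firefly luciferase, cultured in red cells within RPMI 1640 containing 0.5% w/v Albumax, 24 mM bicarbonate and gentamycin. A drop in luciferase activity indicates inhibition.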
CHX counter – counter-screen hit for Shiga toxin inhibitors, cycloheximide; cell reporter, cycloheximide protein synthesis inhibition counterscreen; max response, %; 12% of 300,000 active; in the data active means max response mostly above about 13%, no sharp cut-off; inactive means mostly below about 14%; further: read at 38.3 µM for the half of the compounds with a filed dose; 0% is about no effect
Shiga toxin inh – blocks Shiga toxin action in Vero cells; inhibition, % at 38.7 µM; 9.2% of 290,000 active; Vero cells, Shiga toxin protein synthesis inhibition reporter; in the data active means inhibition mostly above about 28%, no sharp cut-off; inactive means mostly below about 43%; further: 0% is about no effect
Active calls of the source: *; ? = inconclusive; / = no result shown. The list is not random: actives were taken first. Their share in the collection is about 21%. Unless noted, the call rests on the fitted dose curve; in most records, active means well fitted curve in the direction sought with a large enough effect; inconclusive means small, poorly fitted or top-dose-only effect, or another doubt; inactive means no such curve, though single readings can be large; an effect the other way counts as inactive or inconclusive.

SMILES | FBPA Giardia inh | Pf growth 96h | NS1 inh | Pf growth 48h | CHX counter | Shiga toxin inh
O=C(CNC(=O)c1ccco1)NC1CCCCCC1 | / | 77.2% | / | 47.9% | / | /
Cc1ccc(OCC(O)CN2CCC(Cc3ccccc3)CC2)c(C)c1 (stereo unspecified) | / | ? | -17.3% | -20.8% | -11.8 | -1.3
C=CCn1c(SCC(=O)Nc2ccc(S(N)(=O)=O)cc2)nnc1-c1cnccn1 | / | ? | 3.2% | 6.4% | -1.4 | -6.5
Cc1ccc(Cn2nc(C)c(C(=O)N3CCN(S(=O)(=O)/C=C/c4ccccc4)CC3)c2C)cc1 | / | 3.29µM* | / | 6.57µM* | / | /
O=S(=O)(Nc1ccon1)c1ccc(Br)cc1 | / | ? | 1.6% | -2.5% | 1.2 | -32.2
O=C(Nc1nnc(-c2ccco2)s1)C1CCCCC1 | -14.9% | ? | -2.2% | 191.7% | 42.0* | 71.0*
CC(C)(Cl)C1Cc2cc3ccc(=O)oc3cc2O1 (stereo unspecified) | 5.7% | 155.9% | -3.7% | 95.2% | 30.5* | 47.0*
Cc1ccccc1-n1nc2c(c1NC(=O)c1c(-c3ccccc3Cl)noc1C)CSC2 | 0.4% | ? | 6.9% | 11.7µM* | -9.1 | -6.3
CC(C)(C)c1csc(NC(=O)c2ccc(Cl)s2)n1 | 12.6% | / | -62.4% | 3.7µM* | 62.8* | 102.6*
O=C(O)c1cccc(CSc2ncn[nH]2)c1 | -0.3% | 99.7% | 2.8% | 46.5% | 7.6* | 24.5
Cc1ccc(-c2noc(C3CCCN(S(=O)(=O)c4ccc5ccccc5c4)C3)n2)o1 (stereo unspecified) | -8.7% | ? | -0.3% | / | 2.4 | -8.3
Cc1ccc(C(=O)c2c[nH]cc2-c2ccccc2)cc1 | -6.3% | 37.8% | -17.1% | 12.1% | 17.0* | -32.2
Cc1ccc2nc3c(cc(C(=O)NCc4ccco4)c(=N)n3Cc3ccco3)c(=O)n2c1 | -3.1% | -1.5% | -3.6% | 1.65µM* | -2.8 | -28.6
COc1cc(CNc2nc3ccccc3n2C)cc(OC)c1OC | -9.6% | 0.4% | 3.6% | -6.3% | -2.3 | -6.7
O=C(Cc1ccc(Cl)cc1Cl)OCC(=O)N1CCCCC1 | -1.3% | 1.0% | -11.1% | 10.5% | 21.6* | 42.0
O=C(COC(=O)C1CCCCC1)Nc1cc([N+](=O)[O-])ccc1F | -1.9% | 2.6% | / | 18.3% | -2.7 | -13.4
CCn1c(O)c(/C=N/NC(=O)c2ccccc2)c(=O)[nH]c1=S | -17.1% | 58.2% | -5.1% | ? | 31.4* | 44.2*
COc1ccc(C2N(c3cc(Cl)ccc3OC)C(=O)C3CCCN32)c(OC)c1 (stereo unspecified) | 3.2% | 0.928µM* | -47.8% | / | -7.7 | 10.2
Cc1cccc(NC(=O)c2ccc(N(C)C3CCCCC3)c([N+](=O)[O-])c2)n1 | -15.5% | ? | -1.2% | ? | 20.7* | 58.4*
CC1(c2ccc(OC(F)F)cc2)NC(=O)N(CC(=O)Nc2ccc(Cl)cc2F)C1=O (stereo unspecified) | -5.3% | -4.6% | 6.8% | 39.1% | 12.7* | 30.2
COc1cccc(CCc2nnc(CCC(=O)NC(C)c3c(C)nn(C)c3C)o2)c1 (stereo unspecified) | -5.9% | 48.6% | -0.2% | 13.6% | -0.8 | -9.5
CC1CCCCC1NC(=O)CNC(=O)c1cccs1 (stereo unspecified) | / | -4.4% | / | 8.4% | / | /
CCOc1ccc(/C(O)=C2/C(=O)C(=O)N(c3ncccn3)C2c2ccc(C)cc2)cc1 (stereo unspecified) | 19.2% | 36.2% | 4.4% | 1.7% | -1.1 | -1.4
Nc1ccc(O)c(-c2nc3ccccc3s2)c1 | ? | ? | -49.8% | ? | 47.4* | 44.9*
O=C(CCn1c(=O)oc2ccccc21)Nc1nc2ccccc2s1 | -3.5% | 8.0% | -9.9% | 14.3% | 13.0* | 44.0*
